# This is part of a sample that, as a whole, favours compounds with a hit. Of some 83,000 tested, about 20% had one in any assay.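 Interpretation: 100, growth as untreated; towards 0, rising growth inhibition; 0, no net growth; 0 to -100, cell death. Compounds scoring below 10 were considered active.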 Unmarked numbers belong to inactive results. Calls of active or inactive are those of the source.
# System: NCI-H522 lung
# Assay: NCI-60 one-dose screen, 48 h (100 = growth as untreated, 0 = no growth, -100 = all killed)
# Conditions: 10 µM
# Experimental: Growth inhibition of the NCI-H522 human Non-Small Cell Lung tumor cell line is measured as a screen for anti-cancer activity. Cells are grown in 96 well plates and exposed to the test compound for 48 hours. Compounds are tested at a single concentration, which is 10^-5 M for most compounds. The reported endpoint is percent growth (GI% or GIPRCNT), where numbers from 0 - 100% represent growth inhibition, and numbers from -100% - 0 represent cell death. For example, a value of 40 represents 60% growth inhibition. A value of 0 means no net growth occurred over the course of the experiment. A value of -40 indicates 40% of cells at the beginning of the experiment died by the end of the experiment. A value of -100 means all cells are dead at the end of the experiment.
# NCI-60 Human Tumor Cell Lines Screen was performed using the standard one-dose NCI protocol, which is described in more detail at https://dtp.cancer.gov/discovery_development/nci-60/default.htm.
# Compounds with GIPRCNT values below 10 were considered active. Activity score was based on GIPRCNT using the following formula: […]
# Score is 0 for GIPRCNT values of 100 or above, 50 for GIPRCNT values of 0, and 100 for GIPRCNT values of -100.
row,SMILES,growth
1,O=C1/C(=C/c2ccc(Cl)cc2)SC(=Nc2ccc(Cl)cc2)N1Cc1nc2ccccc2[nH]1,76.4%
2,N=C(N)c1ccc(-c2ccc(-c3ccccc3)o2)nc1,93.8%
3,N=c1c2c(-c3ccccc3)c(-c3ccccc3)n(Cc3ccccc3)c2ncn1CCCO,27.8%
4,CCN1CCCC1CNC(=O)c1ncc(-c2ccc(C(F)(F)F)cc2)c(NC2CCCCCC2)n1 (stereo not given),69.1%
5,COc1ccc(/C=C2/CN(C(=O)c3ccc(C)cc3)C/C(=C\c3ccc(OC)cc3)C2=O)cc1,69.1%
6,NC1=NC(=O)C(c2ccccc2)(c2ccccc2)S1,102%
7,CCCCCCCCCCCCCCCC(=O)OC1[C@@H](OC(=O)CCCCCCCCCCCCCCC)[C@@H](C(=O)N[C@@H](CCCCN)C(=O)OC)O[C@H]1n1cnc2c(=O)[nH]c(NC(=O)C(C)C)nc21 (stereo not given in full),84.4%
8,O=C(Nc1cccc(-n2cc(-c3ccncc3)c(-c3ccc(O)c(Cl)c3)n2)c1)c1ccc(N2CCOCC2)c(C(F)(F)F)c1,35.6%
9,COc1cc(C(=C2O[C@@H]([C@H]3COC(C)(C)O3)[C@H]3OC(C)(C)O[C@@H]23)c2cc(OC)c(OC)c(OC)c2)cc(OC)c1OC,106%
10,CN(C)C(=S)N/N=C\C=N/NC(=S)N(C)C,1.5% (active)
11,COc1cc2cc3c(nc2cc1OC)CCN3Cc1ccc(NC(=O)c2ccc(Cl)c(C(F)(F)F)c2)cc1,86.6%
12,O=C(N/N=C\c1cc(Cl)ccc1[N+](=O)[O-])c1ccco1,97.2%
13,O=c1c2ccccc2nc(SCCN2CCCCC2)n1CCc1ccccc1,89.2%
14,CSc1nn(-c2ccccc2)c2ncnc(Oc3ccccc3)c12,72.6%
15,O=C(/C=C/c1cc2ccccc2[nH]c1=O)c1ccc2c(c1)OCO2,3.16% (active)
16,COc1ccc(-c2nc(-c3nc4cc(Cl)c(Cl)cc4[nH]3)c3ccccn23)cc1,55.9%
17,CN(C)CCOc1nc2ccccc2c2c1-c1ccc(Cl)cc1C2=O,-65.5% (active)
18,COc1ccccc1CNCCCN1C(=O)c2ccc3c4c(ccc(c24)C1=O)C(=O)N(CCCN)C3=O,-79.1% (active)
19,COc1ccccc1/C=C/C(=O)c1ccccc1,62.7%
20,COc1ccc(N2C(=O)C3c4[nH]c5ccc(OCc6ccccc6)cc5c4C4CCC(C(C)C)CC4C3C2=O)cc1 (stereo not given),34.6%

row,SMILES,growth
1,O=C1OCC2=C1C(c1cccc(Cl)c1)c1cc3c(cc1N2CCO)CCC3 (stereo not given),-29.2% (active)
2,O=S(=O)(NCCCNc1nccc(-c2c(-c3ccc(F)cc3)nc3sccn23)n1)c1ccc(F)cc1,36.4%
3,Cc1ccc(N=Nc2c(N)nc(N)[nH]c2=O)cc1C,92.1%
4,COC(=O)c1ccc(=O)oc1,99.9%
5,O=C(CCCCC(=O)Nc1ccc2c(c1)/C(=C/c1ccc[nH]1)C(=O)N2)NO,49.4%
6,NC(=O)SCC(=O)Nc1ccc(S(N)(=O)=O)cc1,105%
7,COc1cc(-c2cc(/C=C3\C(=O)Nc4cc(Cl)ccc43)[nH]n2)cc(OC)c1OC,31.9%
8,COc1cc(CNc2ccccc2C(=O)N2CCN(C(=O)c3cc(-c4cc(OC)c(OC)c(OC)c4)n4nc(-c5ccccc5)cc4n3)CC2)cc(OC)c1OC,7.02% (active)
9,CCOC(=O)C(CSC(c1ccccc1)(c1ccccc1)c1ccccc1)NC(=O)C(CSC(c1ccccc1)(c1ccccc1)c1ccccc1)NC(c1ccccc1)(c1ccccc1)c1ccccc1 (stereo not given),99.4%
10,CN(Cc1ccccc1)Cc1ccc([N+](=O)[O-])cc1I,86.7%
11,COc1cc(Cl)cc(-c2nn(-c3cccc(NC(=O)c4ccc(Cl)c(Cl)c4)c3)cc2-c2ccncc2)c1,53.7%
12,CC[C@H]1CCC/C=C/[C@@H]2C[C@H](O)C[C@H]2[C@H](O)/C=C/C(=O)O1,-56.8% (active)
13,O=C(C[P+](c1ccccc1)(c1ccccc1)c1ccccc1)C[P+](c1ccccc1)(c1ccccc1)c1ccccc1,-83.8% (active)
14,COc1ccc(/C=C/C(=O)Nc2ccc(-c3nc4ccc(OC)cc4s3)cc2)cc1,91.2%
15,c1ccc([I+]c2ccccc2)cc1,64.7%
16,COc1cc(/C=C2\CCCC3=C2N=C2SC=NN2C3c2cc(OC)c(OC)c(OC)c2)cc(OC)c1OC (stereo not given),46.5%
17,O=C(Nc1ccc(Cl)cc1)N1NC(c2ccc(Cl)cc2)C=C1c1ccccc1 (stereo not given),98.4%
18,S=c1[nH]ccn1-c1c(Cl)cccc1Cl,11%
19,COc1ccc(C2=Nc3c(C)nn(-c4ccccc4)c3NC(c3ccc(Oc4ccnc5cc(Cl)ccc45)c(OC)c3)C2)cc1 (stereo not given),62.1%
20,CCCC(F)C(=O)O (stereo not given),89.5%

# — PubChem BioAssay (NCI)
